Assay results published in PubChem BioAssay (NCI).
Values joined by “and” are separate entries in the source; they are usually repeats but may differ in a detail not shown here. Equal entries are not always repeated. This is part of a sample that, as a whole, favours compounds with a hit. Of some 83,000 tested, about 20% had one in any assay.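 Interpretation: 100, growth as untreated; towards 0, rising growth inhibition; 0, no net growth; 0 to -100, cell death. Compounds scoring below 10 were considered active.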 Active and inactive are the calls of the source.

System: HL-60(TB) leukemia
Assay: NCI-60 one-dose screen, 48 h (100 = growth as untreated, 0 = no growth, -100 = all killed)
Conditions: 10 µM unless noted

| Compound | growth |
| --- | --- |
| COc1ccc(-c2nn(-c3ccccc3)cc2/C=C2\SC(=O)NC2=O)cc1 | 88.2% (inactive) |
| CCCCCCCCCCCCSC(=NC)NC | -37.6% (active) and 38.4% (inactive) |
| O=[N+]([O-])c1ccc(Oc2ccccc2)cc1 | 96.8% (inactive) and 79.2% (inactive) |
| CCCCCC(=O)OCC(=O)O[C@@H]1C[C@]2(C(C)C)O[C@@]1(C)[C@@H]1CC[C@@H](C)[C@H]1[C@@H]2OC(=O)/C=C/c1ccccc1 | 78.5% (inactive) |
| Nc1cc(-c2cccc(OC(F)(F)F)c2)nc2ccc(N3CCCC3)cc12 | -35.5% (active) and -28.5% (active) and -11.6% (active) |
| C[C@]12CCC(=O)C[C@H]1CC[C@@H]1[C@@H]2CC[C@@]2(C)[C@H]1CC[C@]2(O)C(=O)CO | 126% (inactive) |
| O=C(CN1CCN(c2cc3c(cc2F)c(=O)c(C(=O)O)cn3C2CC2)CC1)Nc1ccc(Cl)cc1 | 89.5% (inactive) and 98.4% (inactive) |
| CCCCCCC1N=C(N)N=C(N)N1c1cccc(Cl)c1 (stereo unspecified) | 44.3% (inactive) |
| CCCCCCC1(C)NCCO1 (stereo unspecified) | 91.2% (inactive) |
| Cc1ccc2c(ccc3c[n+]4c5ccccc5ccc4n32)c1 | 2.59% (active) |
| O=C1C=C(C(O)c2ccc(O)cc2)C(=O)c2ccccc21 (stereo unspecified) | 98.4% (inactive) |
